In ChEMBL document CHEMBL1157539, “Thousands of chemical starting points for antimalarial lead identification” (Nature, 2010):

test system: Plasmodium falciparum; assay: GSK_TCMDC: Inhibition of Plasmodium falciparum Dd2 in whole red blood cells, using parasite LDH activity as an index of growth. Test compounds present at 2uM; assay type: functional

In order of falling Inhibition:
1. Cc1cc(F)ccc1-c1nc(NCC(O)CNCCc2ccccc2)nc2c1ccc(=O)n2-c1c(F)cccc1F.O=C(O)C(F)(F)F (stereo not drawn)  100%
2. CC(=O)NCCNc1nccc(N2CCc3ncnc(Nc4ccc(OCc5ccccn5)c(Cl)c4)c3C2)n1  99%
3. O=C(Nc1ccc(Cl)c(Cl)c1)Nc1ccc(F)c([N+](=O)[O-])c1  96%
4. CCCCCCN1CCC(NCc2ccc(OCCN3CCCC3)cc2)CC1.O=C(O)C(F)(F)F  93%
5. C=C[C@H]1CN(CCCCCCC)CC[C@H]1CCNc1ccnc2ccc(OC)cc12  81%
6. Cc1nnsc1C(=O)Nc1cccc(-c2cccc(-c3nc4cccc(C)c4[nH]3)c2)c1  80%
7. CC(CN1CCN(C)CC1)C(=O)Nc1ccc(-c2ccc(-c3nc4ccccc4[nH]3)s2)cc1 (stereo not drawn)  79%
8. CC(=O)Nc1ccc(C#Cc2ccc(-c3c(C)[nH]c(C)c(Cl)c3=O)cc2)cc1  78%
9. CCN(CC)CCN(Cc1ccc(-c2ccc(C(F)(F)F)cc2)nc1)C(=O)Cn1c(SCc2ccc(F)cc2)nc(=O)c2sccc21.O=C(O)C(O)C(O)C(=O)O  66%
10. CN1CCN(CCCN(Cc2csc(-c3ccc(CNCc4ccccc4)cc3)n2)C(=O)Nc2cc(Cl)cc(Cl)c2)CC1.O=C(O)C(F)(F)F  45%
11. CC(C)CNC(=O)c1cncc(-c2cccc(CNC3Cc4ccccc4C3)c2)c1.O=C(O)C(F)(F)F  19%
12. O=C(Nc1ccc(OC2CCN(Cc3ccsc3)C2)c(Cl)c1)c1ccc2ncccc2c1.O=C(O)C(F)(F)F (stereo not drawn)  10%
13. CC(C)C1CCc2nc(N)nc(N)c2C1.Cl (stereo not drawn)  0%
